KCNQ2 enhance: KCNQ2 (rat) channel potentiation | B-score at 10 µM | actives 0.54% (n = 310,000) | CHO-K1 KCNQ2, FluxOR thallium flux fluorescence; hits give high values;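 active means fluorescence ratio B-score at least 3 SD of library B-scores, with initial fluorescence B-score within 3 of them, cut at about 5.3 in these data; same plate scores as AID 2156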;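 further: B-score of peak minus minimum over baseline fluorescence ratio after K+ and Tl+ stimulus; positive B-score means potentiation of KCNQ2 with more thallium influx and brighter signal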
Target sequence (O88943 whole entry, looked up): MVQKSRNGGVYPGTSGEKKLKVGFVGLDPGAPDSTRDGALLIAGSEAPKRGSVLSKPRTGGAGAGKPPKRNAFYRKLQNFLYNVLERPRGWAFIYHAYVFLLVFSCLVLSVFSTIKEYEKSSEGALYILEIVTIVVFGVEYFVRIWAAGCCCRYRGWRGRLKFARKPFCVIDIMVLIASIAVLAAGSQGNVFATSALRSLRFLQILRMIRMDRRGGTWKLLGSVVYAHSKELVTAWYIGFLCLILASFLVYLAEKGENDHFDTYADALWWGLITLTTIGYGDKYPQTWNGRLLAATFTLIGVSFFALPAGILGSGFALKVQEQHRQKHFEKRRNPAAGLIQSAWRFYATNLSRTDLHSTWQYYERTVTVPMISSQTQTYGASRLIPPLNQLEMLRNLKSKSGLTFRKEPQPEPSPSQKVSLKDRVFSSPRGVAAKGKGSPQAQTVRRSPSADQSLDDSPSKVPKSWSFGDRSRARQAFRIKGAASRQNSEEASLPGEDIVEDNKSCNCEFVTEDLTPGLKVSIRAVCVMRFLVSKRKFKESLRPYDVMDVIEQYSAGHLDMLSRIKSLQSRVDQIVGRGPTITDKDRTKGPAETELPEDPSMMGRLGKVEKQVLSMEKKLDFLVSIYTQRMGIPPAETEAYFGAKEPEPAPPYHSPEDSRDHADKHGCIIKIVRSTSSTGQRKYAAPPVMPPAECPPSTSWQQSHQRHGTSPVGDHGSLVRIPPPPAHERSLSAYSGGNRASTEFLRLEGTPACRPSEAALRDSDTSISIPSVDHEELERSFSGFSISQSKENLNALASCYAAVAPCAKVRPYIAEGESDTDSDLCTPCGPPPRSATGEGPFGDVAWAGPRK
KCNQ2 inh: blocks the rat KCNQ2 potassium channel; O88943; B-score at 10 µM; actives 1.1% (n = 310,000); CHO-K1 KCNQ2, FluxOR thallium flux, 20 min; hits give low values; AID 2156;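 active means fluorescence ratio B-score at most minus 3 library SDs, with starting brightness B-score within 2 library SDs, cut at about -5.5 in these data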
Numbers stand for hits; 0 = inactive; - = not tested or not shown. Most compounds without a hit are left out; they make up all but 1.6% or so of the library.

SMILES | KCNQ2 enhance | KCNQ2 inh
CCn1c(CNc2ccc(C)cc2)nnc1SCC(=O)NCc1ccccc1 | - | 0
COc1ccc2cc(C(=O)C3CCCN(C(=O)CCc4ccccn4)C3)ccc2c1 (configuration not stated) | - | 0
CCc1nc(C)cn1S(=O)(=O)c1cc(C)c(OC)cc1C | 0 | 0
OC(c1ccc(F)cc1)(C1CCCCC1)C(CN1CCOCC1)c1ccccc1 (configuration not stated) | 0 | -5.7
CC12CCC(C(=O)n3c1nc1ccccc13)C2(C)C (configuration not stated) | - | 0
CC(Sc1nnc(-c2ccc(Cl)cc2Cl)n1Cc1ccccc1)C(=O)Nc1nccs1 (configuration not stated) | - | 0
COc1ccc(C(CNC(=O)COc2ccc(Cl)c(C)c2)N2CCCCC2)cc1 (configuration not stated) | 0 | -5.92
CC1CCC(C(=O)NNC(=O)c2cc(-c3ccco3)[nH]n2)CC1 (configuration not stated) | 0 | 0
CCCCCCCC(=O)N/N=C/c1ccc([N+](=O)[O-])o1 | 8.17 | 0
C=CCN(c1cccc(C(F)(F)F)c1)S(=O)(=O)c1cccc(C(=O)OCC(=O)Nc2ccccc2)c1 | 7.53 | 0
CC(C)C[C@H](NC(=O)OC(C)(C)C)c1nnc(SCc2cccc(F)c2)o1 | 0 | -7.47
COc1ccc(S(=O)(=O)NC(C)C(=O)NCc2ccco2)cc1OC (configuration not stated) | 0 | 0
Cc1nc(N2CCC(C)CC2)c2c(C)c(C(=O)Nc3ccc(C)c(F)c3)sc2n1 | - | 0
CC(C)(C)c1ccc(-c2cc(C(=O)NNC(=O)Nc3ccccc3)c3ccccc3n2)cc1 | - | 0
O=C(NCCc1csc(-c2ccccc2)n1)c1cccs1 | - | 0
COc1ccc2nc(N3C(=O)/C(=C/c4ccccc4)NC3=S)sc2c1 | 23 | 0
N#Cc1nc(Cc2ccccc2)oc1N1CCC(Cc2ccccc2)CC1 | - | 0
O=C(/C=C/c1cccs1)c1cc(Br)ccc1OC(=O)N1CCOCC1 | 0 | -6.81
Cc1ccc(-c2nc3cccnc3s2)cc1NS(=O)(=O)c1ccc2c(c1)CCCC2 | 0 | -6
Cc1cccc(NC(=O)/C(C#N)=C\c2cccnc2)c1 | 0 | -6.5
N=c1n(Cc2ccccc2)c2ccccc2n1Cc1ccccc1 | 0 | 0
COc1ccc(C(=O)N(C)C2CCCN(Cc3ccccc3F)C2)cc1OC (configuration not stated) | 0 | 0
Cc1ccc(S(=O)(=O)N2CCN=C2SCc2ccc(Cl)c(Cl)c2)cc1 | - | 0
COc1cc(C=O)ccc1OCC(=O)Nc1cccc(S(=O)(=O)N(C)c2ccccc2)c1 | 0 | -8.3
COC(=O)C1CCCN1C(=O)COc1ccc(Br)cc1Cl (configuration not stated) | 6.63 | 0
SMILES | KCNQ2 enhance | KCNQ2 inh
NC(=O)NOCc1ncc(C(F)(F)F)cc1Cl | - | 0
Cc1cccc(-c2noc(CCCOc3ccc(Cl)cc3Cl)n2)c1 | - | 0
COc1ccc(-c2csc3nc[nH]c(=O)c23)cc1OC | 0 | 0
Cc1onc(-c2c(Cl)cccc2Cl)c1C(=O)c1ccc(F)cc1 | 6.8 | 0
O=[N+]([O-])c1ccc(Nc2ccccc2F)nc1 | 5.35 | 0
O=C(O)CSc1nnc(CNc2ccc(F)cc2)n1-c1ccccc1 | 0 | 0
COc1ccc(NC(=O)CCCC(=O)c2ccccc2)c(OC)c1 | - | 0
COc1ccc(C(=O)Nc2c(O)ccc3ccccc23)cc1OC | 0 | 0
COc1cc(NC(=S)NCc2cccnc2)cc(OC)c1 | 0 | -7.4
CCc1ccccc1NC(=O)Nc1ccc(F)cc1F | - | 0
CC1CCC(C(C)C)C(OC(=O)COC(=O)c2cc(O)ccc2N)C1 (configuration not stated) | 0 | 0
COC(=O)c1c(-c2ccc(Br)cc2)csc1NC(=O)Cc1ccc(OC)c(OC)c1 | - | 0
Cc1ccc2c(C)c(C(=O)N3CCC(O)(c4ccccc4)CC3)oc2c1C | 0 | -5.9
O=C(NN1C(=O)c2ccccc2C1=O)c1ccccc1[N+](=O)[O-] | 0 | 0
O=C(NCC1COc2ccccc2O1)c1ccc(Br)s1 (configuration not stated) | 0 | -6.18
S=C(NCc1ccco1)NC1CCCc2ccccc21 (configuration not stated) | - | 0
N#Cc1c(-c2ccccc2F)cc(C2CC2)nc1SCC(=O)c1cccs1 | 12 | 0
CC(/C=N/n1c(COc2ccccc2)n[nH]c1=S)=C\c1ccco1 | 0 | 0
Cc1nc(N2CCN(Cc3ccc4c(c3)OCO4)CC2)nc2c1C(=O)CC(c1ccco1)C2 (configuration not stated) | - | 0
NCCCC[C@H]1CNC(=O)C(=O)N1CCc1cc(C(F)(F)F)cc(C(F)(F)F)c1 | 0 | 0
CCOc1ccc(S(=O)(=O)Nc2cc(Sc3ncn[nH]3)c3oc(=O)sc3c2)cc1 | - | 0
CCOC(=O)c1cnc2ccc(C(=O)OC)cc2c1NCCc1ccc(OC)c(OC)c1 | - | 0
C=CCn1c(=O)c(C(=O)Nc2ccccc2S(N)(=O)=O)c(O)c2ccccc21 | 5.7 | 0
CC1Oc2ccccc2C=C1/C=N/NC(=O)c1ccccc1 (configuration not stated) | - | 0
Cc1nnc(NCc2ccco2)s1 | 0 | 0
SMILES | KCNQ2 enhance | KCNQ2 inh
COc1cc(OC)cc(C(=O)NCCc2ccc(OC)c(OC)c2)c1 | 0 | 0
Cc1cc(C(=O)CSc2ccc(F)cc2)cc(C)c1O | 0 | 0
CCNC(=S)N1CCN(Cc2ccc3c(c2)OCO3)CC1 | 0 | 0
Cc1ccc2c(c1)C(=O)CC1(CCC(C(C)(C)C)CC1)O2 (configuration not stated) | - | 0
O=C(NCc1cccnc1)c1ccc(-c2cc(Cl)ccc2Cl)o1 | 0 | -6.8
Cc1ccc(NC(=O)Nc2ccc3c(c2)nnn3C)cc1C | 0 | 0
Cc1c(OCC(=O)NC(Cc2c[nH]c3ccc(O)cc23)C(=O)O)ccc2c3c(c(=O)oc12)CCC3 (configuration not stated) | - | 0
CC1CCN(C(=O)N2c3ccccc3Sc3ccccc32)CC1 | - | 0
CCN=C(NCC)SC1CC(=O)N(c2cccc(OC)c2)C1=O (configuration not stated) | 0 | -5.8
CCc1cccc(C)c1NC(=O)c1cccc(N(C)C)c1 | 0 | -6.89
Cc1ccc(C(=O)Nc2ccccc2-c2ccccc2)cc1S(=O)(=O)Nc1cccc(C)c1C | 0 | -7.88
Cc1ccc(-c2cc(C(=O)N3CCOCC3)c3ccccc3n2)cc1 | - | 0
O=c1[nH]c(/C=C/c2cccc3ccccc23)nc2ccccc12 | 0 | 0
Cc1cc(NS(=O)(=O)c2ccc(Nc3nc(-c4sc(NC(=O)c5ccccc5)nc4C)cs3)cc2)no1 | 0 | -13
O=C(O)CCc1cc(I)c(Oc2ccc(O)c(I)c2)c(I)c1 | 32.1 | 0
COc1ccc(NC(=O)CO/N=C(\C)c2cccs2)cc1 | 0 | 0
CCOC(=O)c1ccccc1NC(=O)CN1C(=O)NC(C)(CCc2ccccc2)C1=O (configuration not stated) | - | 0
CNC(=O)c1ccccc1S(=O)c1ccccc1COC(C)=O (configuration not stated) | 0 | 0
COc1cc2c(cc1NC(=O)COC(=O)/C=C/c1ccc([N+](=O)[O-])cc1)oc1ccccc12 | - | 0
O=Nc1c(O)n(Cc2ccc(Cl)cc2Cl)c2ccccc12 | 0 | -7.99
O=C(CN1CCCCC1)N1CCN(S(=O)(=O)c2ccccc2)C1 | 0 | 0
C=CCc1ccc(OCCn2cccc2C=O)c(OC)c1 | 7.61 | 0
O=C(CSc1ccc(F)cc1)Nc1nnc(-c2ccco2)o1 | 0 | 0
COc1ccc(NC(=O)c2c(-c3ccccc3)noc2C)c(OC)c1 | - | 0

High-throughput results as filed in PubChem BioAssay.
